# p-CIP stab down – compounds decreasing mouse p/CIP protein stability. F442A p/CIP-EGFP cells, EGFP fluorescence, 16 h. decrease of EGFP signal, % at 10 µM. Q05BA5. AID 1984. 290,000 tested, 0.01% active;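 active = EGFP signal decrease of at least 30% at 10 µM or well 3 SD below plate mean, unless failing retest; inactive = the rest, including hits failing retest or dose response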
# GRIN3A LBD mod – modulators (binders) of human NR3A ligand-binding domain. NR3A LBD differential scanning fluorimetry, Tm shift; 0% = protein alone, 100% = glycine-bound protein. Tm shift relative to glycine control, % at 25 µM. 340,000 tested, 2.5% active. AID 1259313;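 active = melting temperature shift of at least 10% of the positive control shift, at one fixed dose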
# MIN6 prolif – MIN6 beta-cell proliferation induction; MIN6 cells proliferation, ATPlite luminescence, 48 h; cells starved in 0.2% serum; 100% = growth in 10% serum; proliferation, % at 10 µM; 330,000 tested, 0.29% active;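 active = compounds whose signal lies at least 3.5 SD above the mean of all wells on their plate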;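 also: 0% = DMSO-treated cells in low-serum medium and 100% = 10% serum control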
# MPTP block – inhibitors of mitochondrial permeability transition pore; 360,000 tested, 1.4% active; AID 602449; inhibition, % at 10 µM; isolated mouse mitochondria, Ca2+ swelling absorbance, 30 min;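 active = inhibition of 50% or more, scaled per plate between neutral and stimulator controls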;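 also: 0% = DMSO wells given calcium and 100% = 1 mM EGTA wells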
# FAS TE block – FAS thioesterase (human) inhibition; AID 602261; 360,000 tested, 0.67% active; recombinant FAS-TE, OMFH fluorogenic substrate, fluorescence endpoint; inhibition, % at 15 µM;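 active = compounds whose normalised, plate-corrected inhibition of enzyme fluorescence in the single-dose primary screen is 50% or more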;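 also: 0% = DMSO with enzyme and 100% = substrate without enzyme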
# Target sequence (P49327 whole entry, looked up): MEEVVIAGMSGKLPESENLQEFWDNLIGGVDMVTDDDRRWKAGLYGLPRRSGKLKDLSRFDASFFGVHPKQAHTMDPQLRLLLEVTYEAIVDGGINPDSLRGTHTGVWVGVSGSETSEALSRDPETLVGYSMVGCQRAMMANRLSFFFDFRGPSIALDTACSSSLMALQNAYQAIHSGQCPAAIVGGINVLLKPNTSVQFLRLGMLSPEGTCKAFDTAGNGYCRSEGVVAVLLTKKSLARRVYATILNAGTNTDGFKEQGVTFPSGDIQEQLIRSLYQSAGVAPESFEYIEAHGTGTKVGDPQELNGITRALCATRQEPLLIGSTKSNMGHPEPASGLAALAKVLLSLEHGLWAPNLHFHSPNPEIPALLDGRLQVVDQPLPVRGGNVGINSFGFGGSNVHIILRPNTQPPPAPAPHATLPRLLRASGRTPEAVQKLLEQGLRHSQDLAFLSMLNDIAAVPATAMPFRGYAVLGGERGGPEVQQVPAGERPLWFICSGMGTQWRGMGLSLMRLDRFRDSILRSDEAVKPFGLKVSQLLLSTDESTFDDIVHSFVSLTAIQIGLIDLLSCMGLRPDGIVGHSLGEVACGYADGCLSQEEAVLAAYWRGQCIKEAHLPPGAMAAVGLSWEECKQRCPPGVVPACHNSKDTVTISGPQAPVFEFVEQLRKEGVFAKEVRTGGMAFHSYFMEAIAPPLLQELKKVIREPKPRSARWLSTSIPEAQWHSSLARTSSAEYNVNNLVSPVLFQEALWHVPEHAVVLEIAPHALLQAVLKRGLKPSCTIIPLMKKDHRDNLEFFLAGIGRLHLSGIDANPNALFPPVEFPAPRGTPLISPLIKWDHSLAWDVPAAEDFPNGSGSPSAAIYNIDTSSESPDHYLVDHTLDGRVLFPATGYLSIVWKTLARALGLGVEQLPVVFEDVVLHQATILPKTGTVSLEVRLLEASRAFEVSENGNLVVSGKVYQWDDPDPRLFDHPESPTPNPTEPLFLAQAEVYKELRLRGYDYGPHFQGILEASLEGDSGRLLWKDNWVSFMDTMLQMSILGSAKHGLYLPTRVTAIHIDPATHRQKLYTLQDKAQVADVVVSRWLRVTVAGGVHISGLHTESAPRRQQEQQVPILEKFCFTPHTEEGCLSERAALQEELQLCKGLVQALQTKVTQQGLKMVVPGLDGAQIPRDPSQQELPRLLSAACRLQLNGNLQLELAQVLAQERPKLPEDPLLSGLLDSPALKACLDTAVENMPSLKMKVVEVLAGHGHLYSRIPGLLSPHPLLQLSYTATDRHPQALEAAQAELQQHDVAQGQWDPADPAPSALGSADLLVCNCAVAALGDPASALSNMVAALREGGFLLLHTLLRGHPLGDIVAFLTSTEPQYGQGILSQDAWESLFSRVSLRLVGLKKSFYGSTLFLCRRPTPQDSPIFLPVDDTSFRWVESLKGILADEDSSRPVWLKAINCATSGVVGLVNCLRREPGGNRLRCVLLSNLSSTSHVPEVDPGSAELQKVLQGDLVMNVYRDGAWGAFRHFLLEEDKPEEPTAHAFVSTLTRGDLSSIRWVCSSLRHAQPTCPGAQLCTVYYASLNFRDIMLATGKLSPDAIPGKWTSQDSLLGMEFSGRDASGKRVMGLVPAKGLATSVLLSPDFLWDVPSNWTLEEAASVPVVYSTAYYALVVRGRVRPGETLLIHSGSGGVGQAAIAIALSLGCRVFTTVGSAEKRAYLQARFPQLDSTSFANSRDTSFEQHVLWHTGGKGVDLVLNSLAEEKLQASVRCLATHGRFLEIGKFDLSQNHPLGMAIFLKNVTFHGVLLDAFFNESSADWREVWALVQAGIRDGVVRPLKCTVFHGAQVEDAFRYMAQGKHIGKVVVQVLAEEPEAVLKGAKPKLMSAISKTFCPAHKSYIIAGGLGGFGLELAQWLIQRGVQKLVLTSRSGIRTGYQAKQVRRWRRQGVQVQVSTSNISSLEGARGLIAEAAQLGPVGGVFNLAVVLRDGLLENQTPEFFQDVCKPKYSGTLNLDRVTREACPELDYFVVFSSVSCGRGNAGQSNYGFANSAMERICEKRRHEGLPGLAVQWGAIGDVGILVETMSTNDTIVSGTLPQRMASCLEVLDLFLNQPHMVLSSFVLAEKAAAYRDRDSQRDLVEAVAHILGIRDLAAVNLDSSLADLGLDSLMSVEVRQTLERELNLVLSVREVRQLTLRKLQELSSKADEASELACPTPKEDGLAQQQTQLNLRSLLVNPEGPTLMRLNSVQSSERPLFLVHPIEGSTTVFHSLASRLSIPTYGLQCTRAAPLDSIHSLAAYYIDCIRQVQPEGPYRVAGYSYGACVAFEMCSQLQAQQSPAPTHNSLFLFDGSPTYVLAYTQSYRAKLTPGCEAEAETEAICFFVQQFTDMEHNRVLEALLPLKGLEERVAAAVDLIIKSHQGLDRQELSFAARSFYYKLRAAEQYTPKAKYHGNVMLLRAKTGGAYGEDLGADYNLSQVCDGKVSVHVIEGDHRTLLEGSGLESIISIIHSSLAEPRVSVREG
# MPTP counter – mitochondrial membrane potential, counter-screen; 5,000 tested, 78% active; shares compounds with MPTP block; isolated mitochondria, Rhodamine 123 fluorescence; inhibition, % at 10 µM; AID 624504; in the data active = inhibition above about 22%;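 also: 0% = DMSO vehicle and 100% = positive control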
# MPTP abs DR – dose response confirmation of mitochondrial permeability transition pore inhibitors; shares compounds with MPTP block; isolated mitochondria swelling, absorbance; 780 tested, 58% active; IC50, µM; AID 651561; in the data active = IC50 below about 20 µM
# MPTP counter DR – counter-screen for mitochondrial permeability transition pore inhibitors, dose response. isolated mitochondria counterscreen, fluorescence read-out. shares compounds with MPTP block. AID 651564. IC50, µM. 780 tested, 49% active; in the data active = IC50 below about 80 µM
# * hit, by the source's call; i = inactive; x = no result shown. Hits are enriched below; roughly 4.1% of the tested compounds scored in any of these assays.
SMILES,p-CIP stab down,GRIN3A LBD mod,MIN6 prolif,MPTP block,FAS TE block,MPTP counter,others
CCCCCCc1cc2cc(C(=O)Nc3ccc(OC)cc3)c(=O)oc2cc1O,-1,1,-5,78*,-12,2,MPTP abs DR=1.1*;MPTP counter DR=<2.5*
CC(C(=O)NC(C)(C)C)n1c(-c2ccc3c(c2)OCO3)nc2ccccc21 (stereo not given),x,x,x,7,x,x,
Cc1cc(C(F)(F)F)c(C#N)c(SCC(=O)Nc2nc3cc(Br)ccc3s2)n1,-12,30*,-6,87*,40,12,MPTP abs DR=16*;MPTP counter DR=3.2*
COc1cccc(NC(=O)Nc2cc(C)on2)c1,2,-2,0,1,-2,x,
COc1ccc(-c2n(CC(=O)OC3CC(C)CCC3C(C)C)c3ccccc3[n+]2C)cc1 (stereo not given),-34,6,x,50*,4,94*,
c1ccc(-c2cc3nc(NCC4CC4)nc(NCC4CCCCC4)c3s2)cc1,x,x,x,75*,-22,97*,
Cc1ccc(-c2cc(-c3n[nH]c(=S)o3)c3ccccc3n2)cc1,5,-6,x,94*,7,64*,
C/C(=N\NC(=O)c1cc(Cl)ccc1O)c1ccc(Br)s1,6,4,-6,94*,-4,20,MPTP abs DR=4.7*;MPTP counter DR=<2.5*
Cc1cc(C)cc(-n2c(C)cc(/C=N/NC(=O)CN(c3c(C)cccc3C)S(C)(=O)=O)c2C)c1,-8,0,-4,1,15,x,
COc1ccc2oc(C(=O)N(C)CCOc3ccc(Cl)cc3)c(C)c2c1,0,-1,-2,122*,27,6,MPTP abs DR=i;MPTP counter DR=52*
Oc1ccc(-c2n[nH]c(C(F)(F)F)c2-c2ccccc2)c(O)c1,-21,2,-5,84*,14,76*,
COc1ccc(NC(=O)CCNC(=O)c2ccccc2Cl)cc1S(=O)(=O)N1CCCCC1,x,x,x,-2,-1,x,
COc1cccc(OCC(O)CN2CCC(Cc3ccccc3)CC2)c1 (stereo not given),-10,-1,-1,56*,-7,-6,MPTP abs DR=19*;MPTP counter DR=62*
Cc1ccc(-c2nnc(SCC(N)=O)nc2-c2ccc(C)cc2)cc1,-18,-3,0,-1,1,x,
CN(C)CCCN(C(=O)c1ccc2c(c1)CCCC2)c1nc2ccc(Cl)cc2s1,-2,11*,0,90*,27,-8,
COC(=O)[C@]12CCCCC=C1N(Cc1ccccc1)C(=O)[C@H](CC(=O)N1CCOCC1)C2,x,x,x,1,-9,x,
CC(=O)Nc1ccc(Nc2cc(C)nc3c(-c4ccccc4)c(C)nn23)cc1,6,-1,0,0,-3,x,
C[C@H]1CN([C@@H](C)CO)C(=O)c2cc(Br)cnc2O[C@H]1CN(C)C(=O)Cc1ccccn1,x,x,x,0,-6,x,
COc1ccc(C)cc1-n1nnnc1SCc1cc(=O)n2cc(C)ccc2n1,-9,1,-2,52*,0,3,MPTP abs DR=i;MPTP counter DR=21*
O=C(NCc1cccc(C(F)(F)F)c1)c1csc(COCCO)n1,x,x,x,0,-6,x,
N#Cc1c(-c2ccccc2)nc(-c2ccncc2)[nH]c1=O,9,-2,-1,0,-3,x,
COc1ccc(C(=O)C(C)OC(=O)C2CC3CCCC(C2)C3=O)cc1 (stereo not given),x,x,x,1,-7,x,
CSc1cccc(NC(=S)N(CCCN2CCC(C)CC2)Cc2cccs2)c1,-9,-3,-4,1,8,x,
Cc1[nH]n(-c2ccccc2)c(=O)c1C(C[N+](=O)[O-])c1ccc(Br)cc1 (stereo not given),-7,-10,-4,73*,10,37*,
NCCCC[C@H]1CN=C(N)N1CCCCC1CCCCC1,x,-1,-4,74*,-5,-9,MPTP abs DR=i;MPTP counter DR=>80
SMILES,p-CIP stab down,GRIN3A LBD mod,MIN6 prolif,MPTP block,FAS TE block,MPTP counter,others
CCCCN(C)C(=O)c1ccc(Nc2nc(C(N)COCc3ccccc3)cs2)nc1 (stereo not given),x,x,x,0,-7,x,
CCCCn1c(NC(=O)c2ccc(Br)o2)c(S(=O)(=O)c2ccccc2)c2nc3ccccc3nc21,-11,4,-6,78*,13,78*,
O=C(/C(=C/c1ccc(Cl)cc1)c1nc2ccccc2[nH]1)c1cccs1,-7,4,-5,66*,14,75*,
CCOc1cc(C)c(-c2onc(C(F)(F)F)c2-c2csc(C)n2)c(O)c1,-3,1,-5,70*,15,83*,
Cc1onc(-c2c(F)cccc2Cl)c1C(=O)Nc1cc(S(=O)(=O)N2CCCCC2)ccc1O,x,16*,x,84*,5,84*,
CCN(C(=O)Cn1c([N+](=O)[O-])cnc1C)c1ccccc1,2,-3,-2,-1,-6,x,
O=C(N/N=C/c1ccccc1)c1[nH]c2ccc(Br)cc2c1-c1ccccc1,-28,27*,-5,86*,5,90*,
Cc1ccc(NC(=O)Nc2ccccc2)cc1[N+](=O)[O-],-8,13*,1,77*,9,101*,
Cc1ccc2nc(SCC(=O)N3N=C(c4cccs4)CC3c3ccc(F)cc3)nc(=O)n2c1 (stereo not given),x,x,x,0,42,x,
Cc1c(NC(=O)c2cc3c(s2)-c2ccccc2OC3)cccc1[N+](=O)[O-],0,1,-5,64*,41,77*,
CCOC(=O)c1ccc(NC(=S)NCc2ccccc2)cc1,1,2,-4,89*,9,87*,
COC(=O)c1ccc(NC(=O)Nc2ccccc2F)cc1,-8,4,-3,54*,4,84*,
COc1ccc(CCn2c(C)ccc2C)cc1OC,2,x,-3,x,x,x,
CC(=O)c1nc(N2C(=O)CC(Cc3ccc(C)cc3)C2=O)sc1C (stereo not given),0,3,-3,0,-3,x,
COc1ccc(C(=O)/C=C/Nc2ccc(S(=O)(=O)Nc3cccc(C(C)=O)c3)cc2)cc1,-5,13*,0,97*,18,84*,
O=C(NCC1CC1)C1Cc2c(-c3ccccc3Oc3ccccc3)ccnc2O1 (stereo not given),x,x,x,1,3,x,
O=C(NC(=S)Nc1cccc(F)c1)c1cccc([N+](=O)[O-])c1,3,-2,-3,1,15,x,
CCCCCCc1cc2cc(C(=O)OCC)c(=O)oc2cc1O,-10,-3,-6,93*,-25,87*,
COc1ccc(C(=O)C[C@@H]2OC3CCCCC3N2S(=O)(=O)c2ccc(C)cc2)cc1OC (stereo not given in full),x,x,x,1,x,x,

# High-throughput results: PubChem BioAssay, Sanford-Burnham Center for Chemical Genomics
